Laboratory results taken from PubChem BioAssay (EPA / NIEHS).
Inconclusive results are not listed. Calls of active or inactive are those of the source. How the source made its calls, unless noted: active means hit-call score of the fitted dose curve at least 0.9, where 1 is the maximum; inconclusive means response in the unintended direction; inactive means score below 0.9.

Assays:
[1] = Tanguay_ZF_120hpf_PE_legacy: (Legacy) Oregon State University Tanguay Lab 120 Hour Post-fertilization zebrafish Assay for Pericardial Edema (AID 2283640);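 on AC50: potency for increased incidence of pericardial edema versus DMSO baseline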
In short: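 Scoring was binary, by brightfield microscopy at 120 hpf, and skipped where mortality occurred. Wild-type embryos were kept under sealed, foil-covered static exposure at 28C in 0.64% (vol/vol) DMSO.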

[2] = Tanguay_ZF_120hpf_BRAI_legacy: (Legacy) Oregon State University Tanguay Lab 120 Hour Post-fertilization zebrafish Assay for Brain Malformation (AID 2283641)
In short: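 Binary brightfield scoring of brain malformation at 120 hpf in Tropical 5D larvae held under static exposure at 28C (0.64% v/v DMSO), non-mortality endpoints skipped if dead. Positive control: 5uM trimethyltin chloride; fit versus DMSO.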

[3] = Tanguay_ZF_120hpf_SOMI_legacy: (Legacy) Oregon State University Tanguay Lab 120 Hour Post-fertilization zebrafish Assay for Somite Malformation (AID 2283647)
In short: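 Binary somite-defect scoring at 120 hpf, omitted for embryos that died, in wild-type (Tropical 5D) zebrafish with chorion removed by pronase at 4 hpf; static exposure began 6 hpf, single embryos per well, 28C, 0.64% DMSO; fitted positive versus DMSO.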

[4] = Tanguay_ZF_120hpf_PFIN_legacy: (Legacy) Oregon State University Tanguay Lab 120 Hour Post-fertilization zebrafish Assay for Pectoral Fin Malformation (AID 2283648);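 further: each larva judged yes or no for fin defect by brightfield with dead larvae skipped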
In short: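 5D WT zebrafish; pronase dechorionation 4 hpf; 1 embryo/well at 6 hpf; static exposure to 120 hpf, 28C, sealed, foil-covered; final DMSO 0.64% v/v; 5 uM trimethyltin chloride positive control; fin defect scored yes/no.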

[5] = Tanguay_ZF_120hpf_CFIN_legacy: (Legacy) Oregon State University Tanguay Lab 120 Hour Post-fertilization zebrafish Assay for Caudal Fin Malformation (AID 2283649)
In short: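 Binary brightfield scoring of caudal fin defects at 120 hpf after static, light-shielded exposure at 28C from 6 hpf. Tropical 5D embryos, chorion removed with pronase at 4 hpf, final DMSO 0.64%.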

[6] = Tanguay_ZF_120hpf_PIG_legacy: (Legacy) Oregon State University Tanguay Lab 120 Hour Post-fertilization zebrafish Assay for Pigmentation Malformation (AID 2283650)
In short: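 Pronase dechorionation at 4 hpf; embryos plated at 6 hpf, one per well; static exposure, sealed and foil-covered, 28C, to 120 hpf; pigmentation read by brightfield, binary; DMSO 0.64% baseline, 5uM trimethyltin chloride positive control.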

[7] = Tanguay_ZF_120hpf_CIRC_legacy: (Legacy) Oregon State University Tanguay Lab 120 Hour Post-fertilization zebrafish Assay for Circulatory Malformation (AID 2283651)
In short: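 Read-out: presence or absence of circulatory malformation at 120 hpf, scored by brightfield microscopy, fitted in the gain-of-signal direction against DMSO baseline. Wild-type 5D larvae were exposed from 6 hpf after enzymatic chorion removal.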

[8] = Tanguay_ZF_120hpf_SWIM_legacy: (Legacy) Oregon State University Tanguay Lab 120 Hour Post-fertilization zebrafish Assay for Swim Bladder Malformation (AID 2283654);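 further: swim bladder malformation in each larva scored yes or no under brightfield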
In short: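 Embryos lacking chorions were exposed individually and statically to test chemical from 6 to 120 hpf at 28C, with 0.64% DMSO as vehicle. At 120 hpf, swim bladder malformation was recorded as present or absent by brightfield microscopy.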

[9] = Tanguay_ZF_120hpf_TRUN_legacy: (Legacy) Oregon State University Tanguay Lab 120 Hour Post-fertilization zebrafish Assay for Truncated Body (AID 2283655)
In short: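 Binary presence/absence of truncated body is recorded at 120 hpf by brightfield, with non-mortality endpoints skipped after death. Exposure is static from 6 hpf in sealed dark plates at 28C, using dechorionated wild-type zebrafish, 0.64% DMSO.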

[10] = Tanguay_ZF_120hpf_NC_legacy: (Legacy) Oregon State University Tanguay Lab 120 Hour Post-fertilization zebrafish Assay for Notochord and Tail Malformation (AID 2283656)
In short: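 Dechorionated Tropical 5D wild-type zebrafish embryos, one per well from 6 hpf, statically exposed to 120 hpf at 28C in 0.64% DMSO final. Notochord distortion scored present/absent by brightfield; dead embryos excluded.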

[11] = Tanguay_ZF_120hpf_TR_legacy: (Legacy) Oregon State University Tanguay Lab 120 Hour Post-fertilization zebrafish Assay for Touch Response (AID 2283667)
In short: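 5D WT embryos; static exposure to 120 hpf, 28C, sealed/dark; DMSO 0.64% v/v final. TR scored present/absent; dead embryos excluded. Pos ctrl 5uM trimethyltin chloride.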

[12] = CCTE_Padilla_ZF_144hpf_TERATOSCORE: (Legacy) CCTE's 144 Hour Post-fertilization zebrafish Assay Teratoscore, Padilla Lab (AID 2283679; active means hit-call score of the fitted dose curve at least 0.9, where 1 is the maximum; inactive means score below 0.9;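 on AC50: zebrafish embryos with chorions exposed by immersion from 6-8 hpf to 5 dpf with daily renewal; teratogenicity score from eye scoring of death hatching and malformations at 144 hpf; higher score means more developmental defects relative to DMSO baseline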)
In short: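 Larvae scored by eye at 144 hpf for death, hatching and malformations after a day in clean Hanks'. Before that, daily-renewed exposure at 80 uM (0.4% DMSO, 26C) from roughly 6-8 hpf through 5 dpf, 4 embryos per chemical.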

[13] = STM_H9_OrnithineISnorm_perc: Stemina devTOX quickPredict H9 human embryonic stem cell (hESC)-based Assay for Ornithine (ORN) Metabolite Biomarker, Normalized (AID 2283712; active means hit-call score of the fitted dose curve at least 0.9, where 1 is the maximum; inactive means score below 0.9;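 further: ornithine released into spent medium during last day measured by mass spectrometry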)
In short: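 H9 human embryonic stem cells kept pluripotent receive test chemical over 72 h, refreshed daily by media exchange. Media from the closing 24 h is deproteinized and analysed by UPLC-HRMS on an amide column; ornithine signal is scaled to labelled standard and vehicle.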

[14] = tested on: Thyroperoxidase (TPO), gene 54314; assay: CCTE_Simmons_AUR_rTPO: CCTE's Amplex UltraRed Assay for Thyroperoxidase (TPO) Inhibition, Simmons Lab (AID 2283662);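 on AC50: potency for loss of signal meaning inhibition of peroxidase activity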
In short: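 Endpoint is decreased Amplex UltraRed fluorescence after a 30-min, 37C reaction of rat thyroid microsomes with 300 uM H2O2. Eight test concentrations (5 nM–87.5 uM final) in 0.5% DMSO, three biological replicates each.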

[15] = CCTE_Simmons_CellTiterGLO_HEK293T: Viability Assessment in CCTE's Assays for Thyroperoxidase (TPO) Inhibition, Simmons Lab (AID 2283665);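 further: cells exposed to compound for 24 h before readout; actives reduce ATP signal below DMSO vehicle meaning cytotoxicity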
In short: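 HEK293T, 10 000 cells/well, DMEM + 1% FBS; 8-pt titration 5 nM–87.5 uM [final], 0.5% DMSO; 24 hr, 37C, 5% CO2; CellTiter-Glo luminescence; n=3 biological replicates.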

Measured: AC50

C[C@@H]1C[C@H]2[C@@H]3CCC4=CC(=O)C=C[C@]4(C)[C@@]3(F)[C@@H](O)C[C@]2(C)[C@@]1(O)C(=O)COP(=O)(O)O
not listed: [14] | [15]
inactive: all other assays above

CCCCCCC(=O)O
not listed: [9] | [12] | [13] | [14] | [15]
inactive: all other assays above

CCCCC(CC)COC(=O)CCCCC(=O)OCC(CC)CCCC (stereo not given)
not listed: [13] | [14] | [15]
inactive: all other assays above

Oc1cc2ccccc2c2ccccc12
inactive: [10]
active: [1] 31.9 µM | [2] 36.2 µM | [3] 12.4 µM | [4] 12.1 µM | [5] 36.5 µM | [6] 12.9 µM | [7] 10.2 µM | [8] 10.3 µM | [9] 38.3 µM | [14] 1.72 µM | [15] 1.4 µM | [11] 38.8 µM | [12] 4.98 µM

CCCOC(=O)c1ccc(O)cc1
inactive: [10]
active: [1] 11 µM | [2] 41.4 µM | [3] 33.3 µM | [4] 45.8 µM | [5] 75.8 µM | [6] 49.1 µM | [7] 40.1 µM | [8] 10.6 µM | [9] 32.9 µM | [11] 41.5 µM | [12] 14.9 µM

CC[C@H](C)[C@@H](C(=O)O)n1sc2ccccc2c1=O
not listed: [8] | [12] | [13] | [14] | [15]
inactive: all other assays above

CC[C@H](c1ccc(O)cc1)[C@@H](CC)c1ccc(O)cc1
active: [14] 4.36 µM | [15] 2.25 µM | [12] 14.9 µM
not listed: [8] | [13]
inactive: all other assays above

CCc1ccc(CCOc2ccc(CC3SC(=O)NC3=O)cc2)nc1 (stereo not given)
active: [13] 72.1 µM
not listed: [8] | [12] | [14] | [15]
inactive: all other assays above

CC1=C(/C=C/C(C)=C/C=C/C(C)=C/C(=O)O)C(C)(C)CCC1
active: [1] 0.193 µM | [2] 0.237 µM | [3] 0.323 µM | [4] 0.248 µM | [5] 0.186 µM | [6] 0.252 µM | [9] 0.168 µM | [10] 0.272 µM | [14] 25 µM | [11] 0.0914 µM | [12] 0.0081 µM | [13] 0.0785 µM
inactive: [7] | [8]

O=C(O)Cc1cc(I)c(Oc2cc(I)c(O)c(I)c2)c(I)c1
active: [2] 0.00612 µM | [6] 0.0192 µM | [12] 0.0352 µM
not listed: [14] | [15]
inactive: all other assays above

CC(C)(C)c1ccc(O)c(C(C)(C)C)c1
active: [14] 13.6 µM | [15] 6.68 µM | [12] 7.38 µM
not listed: [13]
inactive: all other assays above

NC(=O)N(O)[C@@H]1C=C[C@H](Oc2cccc(Oc3ccc(F)cc3)c2)C1
active: [14] 6.75 µM | [15] 33.1 µM | [12] 14.9 µM
not listed: [7] | [13]
inactive: all other assays above

CN1CCN(c2ccccc2/C=C2\SCCN(c3ccc(Cl)c(Cl)c3)C2=O)CC1
active: [15] 9.55 µM | [12] 5.38 µM | [13] 6.56 µM
not listed: [11]
inactive: all other assays above

CCC(C)(C)C1CCC(O)CC1 (stereo not given)
not listed: [7] | [13] | [14] | [15]
inactive: all other assays above

OC1CCCCC1
not listed: [7] | [13] | [14] | [15]
inactive: all other assays above
